Drawing on PubChem BioAssay (NCATS), this text covers Potency, activity change, negative = inhibition and outcome for 42 compounds.

Experiment [1] in a line: Cytotoxicity counterscreen for inhibitors of SARS-CoV-2 cell entry (AID 1645845). Further: nearly all actives have a fitted effect of over 50% in size. Summed up: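 48 h compound treatment (after 1 h preincubation), HEK293-ACE2 cells, 37 C/5% CO2; ATP luminescence endpoint; normalized to cell wells and media blanks.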
On the technique in general: The purpose of a counterscreen is to sort out artefacts and off-target activity.

Experiment [2] in a line: Primary qHTS to identify inhibitors of SARS-CoV-2 cell entry (AID 1645846). Further: nearly all actives have a fitted effect of over 45% in size. Further: potency means the concentration at half of the fitted maximal effect. Particulars: activity change, negative = inhibition: at 57.1 µM (top of the series) unless noted. Summed up: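 Data are normalized to wells receiving SARS-CoV-2-S pseudoparticles and those given bald particles. Entry signal was luciferase luminescence in stable hACE2 Expi293F cells, 48 hr post-infection, after 1 hr compound pretreatment.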

“And” between values parts separate entries of the source, which are not always exact repeats. Equal values may be shown once. Inconclusive results are not listed. A call without a number means that no potency is given here. Where a structure was tested more than once in an assay, its records may differ in their call. The source made the active and inactive calls. The call rests on the fitted dose curve. Residues, ends and D or L forms follow the SMILES beside them.

As to `Cc1c(Nc2ncccc2C(=O)O)cccc1C(F)(F)F`, the Potency result in experiment [1] and in experiment [2] was “inactive” in each case. For `CN1CCN(C(c2ccccc2)c2ccc(Cl)cc2)CC1` (stereo unspecified), the Potency result in experiment [1] is “inactive”. Moreover, in experiment [2], the Potency was 10 µM (active). Turning to `COc1ccc2c(c1)c(CC(=O)OC/C=C(\C)CC/C=C(\C)CCC=C(C)C)c(C)n2C(=O)c1ccc(Cl)cc1`, in experiment [1], the Potency result was “inactive”. As to `NCCNCCNCCN`, the Potency entry in experiment [1] is “inactive”. Besides, the activity change, negative = inhibition in experiment [2] amounted to 2.68%.

For `NS(=O)(=O)c1cc(Cl)c(Cl)c(S(N)(=O)=O)c1`, the Potency result in experiment [1] is “inactive”. Moreover, the activity change, negative = inhibition in experiment [2] is -0.105%. For `CO/N=C(\C(=O)N[C@@H]1C(=O)N2C(C(=O)O)=C(C[N+]3(C)CCCC3)CS[C@H]12)c1csc(N)n1`, in that order: “inactive” and -9.52%.

Regarding `NC(=O)c1ccc([N+](=O)[O-])cc1Cl`, the Potency entry in experiment [1] was “inactive”. Besides, in experiment [2], the activity change, negative = inhibition was -5.3%. Turning to `C/C(=N\O)[C@@H](C)NCC(C)(C)CN[C@H](C)/C(C)=N/O`, the Potency result in experiment [1] and in experiment [2] was “inactive” throughout. For the compound `CN1[C@@H]2CC(OC(=O)[C@H](CO)c3ccccc3)C[C@H]1[C@@H]1O[C@@H]12` (stereo partly specified), the Potency result in experiment [1] and in experiment [2] was “inactive” in each case. Turning to `COC(=O)[C@H](Cc1ccccc1)NC(=O)[C@@H](N)CC(=O)O` (H-Asp-Phe-OMe), in experiment [1], the Potency result is “inactive”. The activity change, negative = inhibition in experiment [2] was -5.59%. Take `Cc1ccc(-c2ncc(Cl)cc2-c2ccc(S(C)(=O)=O)cc2)cn1`: the Potency result in experiment [1] and in experiment [2] was “inactive” in each case. Consider `CC(C)[C@H]1C(=O)N2CCC[C@H]2[C@]2(O)O[C@](NC(=O)[C@@H]3C[C@@H]4c5cccc6[nH]cc(c56)C[C@H]4N(C)C3)(C(C)C)C(=O)N12`, for which the Potency entry in experiment [1] was “inactive”. Regarding `CC(=O)[C@H]1CC[C@H]2[C@@H]3C[C@H](C)C4=CC(=O)CC[C@]4(C)[C@H]3[C@@H](O)C[C@]12C`, the Potency result in experiment [1] and in experiment [2] was “inactive” each time.

On to `Cc1ccnc(NS(=O)(=O)c2ccc(N)cc2)n1`, for which the Potency entry in experiment [1] and in experiment [2] was “inactive” throughout. With `CC(=O)NC[C@H]1CN(c2ccc(N3CCOCC3)c(F)c2)C(=O)O1`, the Potency entry in experiment [1] was “inactive”. In addition, in experiment [2], the activity change, negative = inhibition is -4.07%.

For `COc1c2occc2cc2ccc(=O)oc12`, the Potency entry in experiment [1] and in experiment [2] was “inactive” throughout.

With `CCCCCCCC(=O)OCC(COC(=O)CCCCCCC)OC(=O)CCCCCCC`, the Potency result in experiment [1] and in experiment [2] was “inactive” throughout. For `Cc1cc(O)c2c(O)c3c(O)cccc3cc2c1`, the Potency result in experiment [1] is “inactive”. Besides, the activity change, negative = inhibition in experiment [2] is -3.92%.

Take `Cc1cc(O)cc(C)c1Cl`: the Potency entry in experiment [1] and in experiment [2] was “inactive” throughout. For `C[N+]1(C)CCCC(OC(=O)C(O)(c2ccccc2)c2ccccc2)C1` (stereo unspecified), in experiment [1], the Potency result is “inactive”. In experiment [2], the activity change, negative = inhibition was -26.9%. On to `CC(C(=O)O)c1ccc(/C=C2\CCCCC2=O)cc1` (stereo unspecified), for which the Potency entry in experiment [1] and in experiment [2] was “inactive” in each case. Take `Nc1nc(Cl)nc2c1ncn2[C@H]1C[C@H](O)[C@@H](CO)O1`: in experiment [1], the Potency result is “inactive”. For `CC(CC(C#N)(c1ccccc1)C(C)C)N(C)C` (stereo unspecified), the Potency entry in experiment [1] and in experiment [2] was “inactive” each time. For the compound `CCCC(=O)O[C@]1(C(=O)COC(=O)CC)CC[C@H]2[C@@H]3CCC4=CC(=O)CC[C@]4(C)[C@H]3[C@@H](O)C[C@@]21C`, the Potency entry in experiment [1] is “inactive”. The activity change, negative = inhibition in experiment [2] is -22.2% [at 27.1 µM]. For `CC(C)(C)NCC(O)COc1ccccc1OCC1CCCO1` (stereo unspecified), in that order: “inactive” and 4.08%. For `CC(=O)SCC(CC(=O)c1ccc(C)cc1)C(=O)O` (stereo unspecified), the Potency result in experiment [1] and in experiment [2] was “inactive” each time. In the case of `CCN[C@H]1CN(CCCOC)S(=O)(=O)c2sc(S(N)(=O)=O)cc21`, the Potency entry in experiment [1] was “inactive”. In experiment [2], the activity change, negative = inhibition is -6.75%. For the compound `CCCCCCCCCCOc1cc2c(=O)c(C(=O)OCC)c[nH]c2cc1OCC`, the outcome in experiment [1] is “inactive [at 5.25 µM]”. In experiment [2], the activity change, negative = inhibition is -22.6% [at 5.25 µM]. As to `CN[C@@H]1[C@@H](O)[C@@H](O[C@@H]2[C@H](O)[C@H](O[C@H]3OC(CN)=CC[C@H]3N)[C@@H](N)C[C@H]2N)OCC1(C)O` (stereo partly specified), the Potency entry in experiment [1] and in experiment [2] was “inactive” throughout. For `CN1C[C@@H]2C[C@H]1CN2c1cc2c(cc1F)c(=O)c(C(=O)O)cn2C1CC1`, the Potency entry in experiment [1] is “inactive”. The activity change, negative = inhibition in experiment [2] was -27.1% [at 27.1 µM]. For `C[C@]12C=CC(=O)C=C1[C@@H](F)C[C@@H]1[C@@H]2[C@@H](O)C[C@@]2(C)[C@H]1CC[C@]2(O)C(=O)CO`, the Potency entry in experiment [1] and in experiment [2] was “inactive” in each case. For `O=C(O)c1cc(N=Nc2ccc(O)c(C(=O)O)c2)ccc1O`, in experiment [1], the Potency result is “inactive”. Further, in experiment [2], the activity change, negative = inhibition is -12.7%. In the case of `Oc1ccc(OCc2ccccc2)cc1`, the Potency result in experiment [1] was “inactive”. Also, the Potency result in experiment [2] is “inactive and 3.16 µM (active)”.

Consider `CCN(CC)CCNC(=O)c1cc(S(C)(=O)=O)ccc1OC`, for which the Potency result in experiment [1] and in experiment [2] was “inactive” throughout.

As to `Cc1ccc(Cl)c(Nc2ccccc2C(=O)O)c1Cl`, the Potency entry in experiment [1] was “inactive”. The activity change, negative = inhibition in experiment [2] was -1.76%. Consider `CCN1CCC[C@H]1CNC(=O)c1cc(S(N)(=O)=O)ccc1OC`, for which the Potency entry in experiment [1] and in experiment [2] was “inactive” each time. Regarding `Cc1cc2cc3c(C)cc(=O)oc3c(C)c2o1`, the Potency entry in experiment [1] and in experiment [2] was “inactive” in each case. Consider `CO[C@@]1(NC(=O)C(C(=O)O)c2ccc(O)cc2)C(=O)N2C(C(=O)O)=C(CSc3nnnn3C)CO[C@@H]21` (stereo partly specified), for which the Potency result in experiment [1] is “inactive”. Besides, the activity change, negative = inhibition in experiment [2] was -1.77%. For `CO/N=C(/C(=O)N[C@@H]1C(=O)N2C(C(=O)OCOC(=O)C(C)(C)C)=C(C)CS[C@H]12)c1csc(N)n1`, in that order: “inactive” and -24.9%. For `CC(=O)OCC(=O)[C@@]1(O)[C@H](C)C[C@H]2[C@@H]3CCC4=CC(=O)C=C[C@]4(C)[C@@]3(F)[C@@H](O)C[C@@]21C`, the Potency entry in experiment [1] and in experiment [2] was “inactive” in each case. Take `CCCCCCCCCCCCCCCC(=O)OC(C)C`: the Potency result in experiment [1] and in experiment [2] was “inactive” each time.

For `CC(O)(P(=O)(O)O)P(=O)(O)O`, the Potency entry in experiment [1] and in experiment [2] was “inactive” in each case.
